Data: PubChem BioAssay AID1159580 (chemical genetic matrix, 2015)
About 2,000 (36%) of roughly 5,500 compounds were called active. Another 18% or so got no clear call; they are omitted. No stated cut-off is given here; in the data, active means normalized growth mostly below about 0.91 (no sharp cut-off); inconclusive means no clear call, values can overlap the other calls; inactive means mostly above about 0.92. The list shows a part of the results.

Test: chemical genetic growth profiling, strain panel (AID 1159580);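 further: tested at 20 µM; growth read once vehicle control cultures reached saturation at 30 °C; 1 = growth at the plate median or of vehicle wells; lower values mean less growth of the strain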
Conditions: S. cerevisiae deletion strains, growth OD

Measured: normalized growth

COc1ccccc1/C=C\C(=O)O
inactive: locus YAL013W, strain DEP1, active compounds read low 1.02 | locus YAL021C, strain ccr4, active compounds read low 1.01 | locus YAL026C, strain drs2, active compounds read low 1.01 | locus YAL030W, strain snc1, active compounds read low 0.988 | locus YBL061C, strain skt5, active compounds read low 1 | locus YBR009C, strain hhf1, active compounds read low 1 | locus YBR021W, strain FUR4, active compounds read low 1.02 | locus YBR023C, strain chs3, active compounds read low 1.01 | locus YBR171W, strain sec66, active compounds read low 0.996 | locus YBR229C, strain ROT2, active compounds read low 1.02 | locus YBR231C, strain swc5, active compounds read low 1.02 | locus YBR279W, strain paf1, active compounds read low 1 | locus YCL011C, strain gbp2, active compounds read low 0.99 | locus YCL016C, strain dcc1, active compounds read low 1.01 | locus YCL029C, strain bik1, active compounds read low 1.02 | locus YCL061C, strain MRC1, active compounds read low 0.993 | locus YCL069W, strain vba3, active compounds read low 0.996 | locus YCR088W, strain abp1, active compounds read low 0.996 | locus YDL005C, strain med2, active compounds read low 1 | locus YDL035C, strain GPR1, active compounds read low 1.08 | locus YDL040C, strain nat1, active compounds read low 0.994 | locus YDL074C, strain BRE1, active compounds read low 1.19 | locus YDL101C, strain DUN1, active compounds read low 1.01 | locus YDL185W, strain tfp1, active compounds read low 0.971 | locus YDL192W, strain arf1, active compounds read low 1.04 | locus YDR001C, strain nth1, active compounds read low 0.991 | locus YDR069C, strain doa4, active compounds read low 1.03 | locus YDR101C, strain arx1, active compounds read low 1.01 | locus YDR137W, strain rgp1, active compounds read low 0.955 | locus YDR159W, strain sac3, active compounds read low 1.03 | locus YDR162C, strain NBP2, active compounds read low 1.05 | locus YDR195W, strain ref2 1.07 | locus YDR297W, strain sur2, active compounds read low 0.994 | locus YDR318W, strain mcm21, active compounds read low 1.04 | locus YDR334W, strain swr1, active compounds read low 1.01 | locus YDR335W, strain msn5, active compounds read low 1 | locus YDR388W, active compounds read low 1 | locus YDR392W, strain spt3, active compounds read low 0.793 | locus YDR502C, strain sam2, active compounds read low 1.03 | locus YEL003W, strain gim4, active compounds read low 0.996 | locus YEL037C, strain rad23, active compounds read low 1 | locus YEL061C, strain CIN8 (second series), active compounds read low 0.992 | locus YER015W, strain faa2, active compounds read low 1.01 | locus YER016W, strain bim1, active compounds read low 1.01 | locus YER110C, active compounds read low 1.03 | locus YER111C, strain swi4, active compounds read low 0.993 | locus YER155C, strain BEM2 (second series), active compounds read low 0.949 | locus YER155C, strain BEM2, active compounds read low 1.01 | locus YER167W, strain BCK2, active compounds read low 1.01 | locus YFR010W, strain ubp6, active compounds read low 1.02 | locus YGL078C, strain dbp3, active compounds read low 1.02 | locus YGL086W, strain mad1, active compounds read low 1.01 | locus YGL167C, strain pmr1, active compounds read low 0.991 | locus YGL173C, strain kem1, active compounds read low 0.998 | locus YGL227W, strain vid30, active compounds read low 1 | locus YGL240W, strain doc1, active compounds read low 0.981 | locus YGL248W, strain PDE1, active compounds read low 1.08 | locus YGL253W, strain hxk2, active compounds read low 1.01 | locus YGR078C, strain PAC10, active compounds read low 1.06 | locus YGR135W, strain pre9, active compounds read low 1.04 | locus YGR252W, strain gcn5, active compounds read low 1.15 | locus YHR013C, strain ard1, active compounds read low 0.927 | locus YHR027C, strain rpn1, active compounds read low 1 | locus YHR030C, strain SLT2, active compounds read low 1.01 | locus YHR079C, strain IRE1 (second series), active compounds read low 1.03 | locus YHR094C, strain hxt1, active compounds read low 0.998 | locus YHR129C, strain ARP1, active compounds read low 1.03 | locus YHR142W, strain chs7, active compounds read low 0.971 | locus YHR200W, strain rpn10, active compounds read low 1.01 | locus YIL066C, strain RNR3, active compounds read low 1.03 | locus YIL073C, strain SPO22, active compounds read low 1.23 | locus YIL125W, strain kgd1, active compounds read low 1.01 | locus YIR030C, strain dcg1, active compounds read low 1.02 | locus YJL092W, strain hpr5, active compounds read low 1 | locus YJL095W, strain BCK1 (second series), active compounds read low 1.02 | locus YJL095W, strain BCK1, active compounds read low 1.07 | locus YJL115W, strain asf1, active compounds read low 1.02 | locus YJL129C, strain trk1, active compounds read low 0.989 | locus YJL134W, strain LCB3, active compounds read low 1.01 | locus YJL154C, strain vps35, active compounds read low 1.01 | locus YJL164C, strain tpk1, active compounds read low 0.992 | locus YJL166W, strain qcr8, active compounds read low 0.98 | locus YJL168C, strain set2, active compounds read low 1.04 | locus YJL187C, strain SWE1 (second series), active compounds read low 1.04 | locus YJL187C, strain SWE1, active compounds read low 0.991 | locus YJR043C, strain POL32, active compounds read low 1.05 | locus YJR075W, strain HOC1, active compounds read low 1.02 | locus YKL009W, strain mrt4, active compounds read low 1.03 | locus YKL068W, active compounds read low 1.01 | locus YKL085W, strain MDH1 (second series), active compounds read low 0.99 | locus YKL085W, strain MDH1, active compounds read low 0.99 | locus YKL160W, strain elf1, active compounds read low 0.986 | locus YKR001C, strain vps1, active compounds read low 1.07 | locus YKR026C, strain gcn3, active compounds read low 1 | locus YKR091W, strain srl3, active compounds read low 0.995 | locus YLL001W, strain dnm1, active compounds read low 0.993 | locus YLL026W, active compounds read low 1 | locus YLL041C, strain sdh2, active compounds read low 0.999 | locus YLR027C, strain aat2, active compounds read low 1.01 | locus YLR039C, strain RIC1, active compounds read low 1.22 | locus YLR058C, strain SHM2, active compounds read low 1.04 | locus YLR102C, strain apc9, active compounds read low 1.01 | locus YLR221C, strain rsa3, active compounds read low 0.988 | locus YLR258W, strain gsy2, active compounds read low 0.987 | locus YLR262C, strain YPT6 (second series), active compounds read low 0.932 | locus YLR268W, strain sec22, active compounds read low 1.05 | locus YLR320W, strain mms22, active compounds read low 0.942 | locus YLR330W, strain CHS5, active compounds read low 1.03 | locus YLR342W, strain FKS1 (second series), active compounds read low 1.05 | locus YLR342W, strain FKS1, active compounds read low 0.996 | locus YLR357W, strain rsc2, active compounds read low 1.02 | locus YLR370C, strain arc18, active compounds read low 1 | locus YLR371W, strain rom2, active compounds read low 1.02 | locus YLR384C, strain iki3, active compounds read low 1.03 | locus YLR418C, strain cdc73, active compounds read low 1.15 | locus YML016C, strain PPZ1, active compounds read low 1.01 | locus YML032C, strain rad52, active compounds read low 1.03 | locus YML120C, strain ndi1, active compounds read low 0.994 | locus YML124C, strain tub3, active compounds read low 1.02 | locus YMR058W, strain fet3, active compounds read low 0.999 | locus YMR078C, strain ctf18, active compounds read low 1.02 | locus YMR125W, strain sto1, active compounds read low 1 | locus YMR129W, active compounds read low 0.993 | locus YMR205C, strain PFK2, active compounds read low 0.928 | locus YMR223W, strain ubp8, active compounds read low 1.03 | locus YMR231W, strain pep5, active compounds read low 1.01 | locus YMR307W, strain GAS1, active compounds read low 1.25 | locus YNL067W, strain RPL9B, active compounds read low 1.01 | locus YNL071W, strain lat1, active compounds read low 0.966 | locus YNL153C, strain GIM3, active compounds read low 1.06 | locus YNL209W, strain ssb2, active compounds read low 1.01 | locus YNL233W, strain BNI4, active compounds read low 1.08 | locus YNL248C, strain rpa49, active compounds read low 1 | locus YNL250W, strain rad50, active compounds read low 1.02 | locus YNL271C, strain bni1, active compounds read low 1.01 | locus YNL298W, strain CLA4, active compounds read low 1.03 | locus YNL307C, strain MCK1, active compounds read low 1.02 | locus YNL322C, strain KRE1 (second series), active compounds read low 0.999 | locus YNR049C, strain mso1, active compounds read low 1 | locus YNR052C, strain pop2, active compounds read low 1.03 | locus YOL006C, strain TOP1, active compounds read low 1.32 | locus YOL012C, strain htz1 1.02 | locus YOL147C, strain pex11, active compounds read low 1.02 | locus YOR001W, strain rrp6, active compounds read low 0.979 | locus YOR061W, strain CKA2, active compounds read low 1.02 | locus YOR069W, strain VPS5, active compounds read low 1.02 | locus YOR070C, strain gyp1, active compounds read low 1 | locus YOR080W, strain dia2, active compounds read low 1.01 | locus YOR083W, strain WHI5, active compounds read low 0.994 | locus YOR106W, strain vam3, active compounds read low 0.995 | locus YOR136W, strain idh2, active compounds read low 1.02 | locus YOR144C, strain elg1, active compounds read low 1.02 | locus YOR184W, strain ser1, active compounds read low 1.05 | locus YOR265W, strain rbl2, active compounds read low 0.994 | locus YOR270C, strain vph1, active compounds read low 0.843 | locus YOR290C, strain snf2, active compounds read low 0.952 | locus YOR316C, strain cot1, active compounds read low 1.01 | locus YPL051W, strain arl3, active compounds read low 0.992 | locus YPL078C, strain atp4, active compounds read low 0.987 | locus YPL106C, strain sse1, active compounds read low 0.987 | locus YPL240C, strain hsp82, active compounds read low 1 | locus YPR119W, strain clb2, active compounds read low 1.02 | locus YPR141C, strain kar3, active compounds read low 0.999 | locus YPR163C, strain tif3, active compounds read low 1.02 | locus YPR167C, strain met16, active compounds read low 1.03 | strain wtn01, active compounds read low 1.03
